Measured values from PubChem BioAssay.
“And” between values parts separate entries of the source, which are not always exact repeats. Equal entries are not always repeated. Inconclusive results are not listed. The source made the active and inactive calls.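 The calls were made as follows, unless noted: active = normalized viability below 100% at a tested concentration; inactive = the rest.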

Assays:
[1] = tested on: Aerobactin synthetase IucA (Klebsiella pneumoniae); experiment: inhibition of K. pneumoniae IucA enzyme – biochemical, Tocris library, absorbance (AID 1345561; call rule not given here;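 also: 100% = enzyme without compound and 0% = no enzyme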); settings: purified IucA enzyme assay, absorbance (OD) read-out; stronger effect = lower value;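 tested at 8 µM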
[2] = viability loss in pontine glioma line – cell-based, SU-DIPG-XVII, MIPE5.0, CellTiter-Glo, qHTS, dose response (AID 1347060; cut-off not given, nearly all actives have AC50 up to about 26 µM;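 also: cells exposed to compound for 48 hours before viability readout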); settings: CellTiter-Glo ATP luminescence
[3] = viability loss in pontine glioma line – cell-based, SU-DIPG-XIII, MIPE5.0, CellTiter-Glo, qHTS, dose response (AID 1347064; cut-off not given, nearly all actives have AC50 up to about 23 µM;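 as to AC50: cells exposed to compound for 48 hours before the viability read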); settings: CellTiter-Glo ATP luminescence
[4] = JHH-DIPG-1 glioma cell viability, MIPE5.0 library, CellTiter-Glo luminescence, qHTS (AID 1347067; cut-off not given, nearly all actives have AC50 up to about 26 µM;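 also: cells exposed to compound for 48 hours before readout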); settings: JHH-DIPG-1 glioma viability, CellTiter-Glo ATP luminescence
[5] = growth inhibition of DIPG cells – cell-based, MIPE5.0 library, qHTS (AID 1347068; cut-off not given, nearly all actives have IC50 up to about 30 µM;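 as to IC50: cells exposed to compound for 48 hours before viability readout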); settings: SU-DIPG-XXV viability
[6] = viability loss with induced miR-34 in A549 – imaging, A549 dox-inducible miR-34, nuclei and caspase counts, primary screen (AID 1347080;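 active = compounds whose cell count with miR-34 switched on is under 0.7 times the count with it off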); settings: A549 miR-34 inducible, Hoechst nuclei count, 48 h
[7] = galactose survival enhancers in mitochondrial complex I cybrids – cell-based, galactose medium, ATP luminescence, primary screen (AID 1645843;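 active = z-score of at least 1.8 in each of two replicates, scored against plate mean and spread of sample wells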;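 also: positive z means more ATP and so rescue of galactose-driven cybrid death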); settings: complex I mutant cybrid cells, 72 h, stronger effect = higher value
[8] = viability loss in pontine glioma line – cell-based, SU-DIPG-IV, MIPE4.0, CellTiter-Glo, qHTS, dose response (AID 1347063; cut-off not given, nearly all actives have AC50 up to about 30 µM;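 also: compound exposure lasted 48 hours before the viability readout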); settings: CellTiter-Glo ATP luminescence
[9] = viability loss in pontine glioma line – cell-based, SU-DIPG-XXV, MIPE5.0, CellTiter-Glo, qHTS, dose response (AID 1347065; cut-off not given, nearly all actives have AC50 up to about 26 µM;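 also: cells exposed to compound for 48 hours before ATP readout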); settings: CellTiter-Glo ATP luminescence
[10] = viability loss in pontine glioma line – cell-based, SU-DIPG-XIII, MIPE4.0, CellTiter-Glo, qHTS, dose response (AID 1347061; cut-off not given, nearly all actives have AC50 up to about 37 µM;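 also: cells exposed to compound for 48 hours before readout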); settings: CellTiter-Glo ATP luminescence
[11] = viability loss in pontine glioma line – cell-based, JHH-DIPG-1, MIPE4.0, CellTiter-Glo, qHTS, dose response (AID 1347062; cut-off not given, nearly all actives have AC50 up to about 27 µM); settings: JHH-DIPG-1 viability, CellTiter-Glo ATP luminescence
[12] = compounds altering HSF1 focus formation in cells – imaging, Selleck Cancer Library (AID 1347162; in the data active = plate-normalised HSF1 focus index below about 0.46); settings: human cells, HSF1 nuclear foci imaging, at 10 µM; SSMD: measured here: HSF1 foci SSMD mean; cell count: measured here: cell number; plate-normalised HSF1 focus index: stronger effect = lower value
[13] = drug combination growth inhibition, ovarian cancer – cell-based, oncology-focused library, rucaparib conditional, profiling panel (AID 1508598); settings: patient-derived ovarian cancer cells, CellTiter-Glo viability, 144 h, stronger effect = lower value
[14] = stronger effect = lower value, cell number ratio, induced over uninduced
[15] = measured here: relative caspase fold change +Dox/-Dox
[16] = measured here: total cells with miR-34 induction, stronger effect = lower value
[17] = measured here: total cells without miR-34 induction

CNC(=O)[C@H]1O[C@@H](n2cnc3c(NCc4cccc(I)c4)nc(Cl)nc32)[C@H](O)[C@@H]1O
active: AC50 [2] 18.6 µM | AC50 [3] 16.6 µM | AC50 [4] 23.5 µM
5880: cell count [6, 16]
inactive: remaining activity [1] 96.8% | outcome [5] | fold change [6, 14] 0.954 | z-score [7] -0.4
0.816: fold change [6, 15]
6160: cell count [6, 17]

C[C@H](NC(=O)c1sccc1OCc1ccc(Cl)cc1)c1ccccc1
inactive: remaining activity [1] 124% | outcome [5] | fold change [6, 14] 1.09 | z-score [7] -1.04
1.01: fold change [6, 15]
4320: cell count [6, 16]
3970: cell count [6, 17]
active: AC50 [8] 18.7 µM | AC50 [3] 11.8 µM | AC50 [9] 16.6 µM | AC50 [4] 18.6 µM

N#CC(=C(/N)Sc1ccccc1N)/C(C#N)=C(\N)Sc1ccccc1N
inactive: remaining activity [1] 92.9% | z-score [7] -0.875
active: AC50 [8] 8.33 µM

CCCC[C@@H](C=O)NC(=O)[C@H](CC(C)C)NC(=O)OCc1ccccc1
active: IC50 [5] 16.6 µM
6040 and 7590: cell count [6, 16]
6520 and 8800: cell count [6, 17]
1.01 and 0.983: fold change [6, 15]
inactive: remaining activity [1] 86.3% | outcome [9] | outcome [4] | fold change [6, 14] 0.927 and 0.862 | z-score [7] 2.31

C[C@H](NC(=O)Cc1cc(F)cc(F)c1)C(=O)N[C@H](C(=O)OC(C)(C)C)c1ccccc1
8840: cell count [6, 17]
active: viability ([13]; at 0.313 µM, OCI-P5x cells, without rucaparib) 99% | viability ([13]; at 1.25 µM, OCI-P5x cells, with rucaparib 20 µM, 100% = cells with rucaparib alone) 84.1% | viability ([13]; at 1.25 µM, OCI-P5x cells, without rucaparib) 85.6% | viability ([13]; at 5 µM, OCI-P5x cells, with rucaparib 20 µM, 100% = cells with rucaparib alone) 75.1% | viability ([13]; at 5 µM, OCI-P5x cells, without rucaparib) 78.3%
8110: cell count [6, 16]
inactive: remaining activity [1] 99.3% | outcome [10] | outcome [11] | outcome [3] | outcome [4] | fold change [6, 14] 0.918 | plate-normalised HSF1 focus index [12] 1.11 | viability ([13]; at 0.000305 µM, OCI-C5x cells, with rucaparib 10 µM, 100% = cells with rucaparib alone) 103% | viability ([13]; at 0.000305 µM, OCI-C5x cells, without rucaparib) 116% | viability ([13]; at 0.000305 µM, OCI-P5x cells, with rucaparib 20 µM, 100% = cells with rucaparib alone) 110% | viability ([13]; at 0.000305 µM, OCI-P5x cells, without rucaparib) 111% | viability ([13]; at 0.00122 µM, OCI-C5x cells, with rucaparib 10 µM, 100% = cells with rucaparib alone) 103% | viability ([13]; at 0.00122 µM, OCI-C5x cells, without rucaparib) 117% | viability ([13]; at 0.00122 µM, OCI-P5x cells, with rucaparib 20 µM, 100% = cells with rucaparib alone) 109% | viability ([13]; at 0.00122 µM, OCI-P5x cells, without rucaparib) 107% | viability ([13]; at 0.00488 µM, OCI-C5x cells, with rucaparib 10 µM, 100% = cells with rucaparib alone) 108% | viability ([13]; at 0.00488 µM, OCI-C5x cells, without rucaparib) 126% | viability ([13]; at 0.00488 µM, OCI-P5x cells, with rucaparib 20 µM, 100% = cells with rucaparib alone) 106% | viability ([13]; at 0.00488 µM, OCI-P5x cells, without rucaparib) 111% | viability ([13]; at 0.0195 µM, OCI-C5x cells, with rucaparib 10 µM, 100% = cells with rucaparib alone) 103% | viability ([13]; at 0.0195 µM, OCI-C5x cells, without rucaparib) 119% | viability ([13]; at 0.0195 µM, OCI-P5x cells, with rucaparib 20 µM, 100% = cells with rucaparib alone) 110% | viability ([13]; at 0.0195 µM, OCI-P5x cells, without rucaparib) 102% | viability ([13]; at 0.0781 µM, OCI-C5x cells, with rucaparib 10 µM, 100% = cells with rucaparib alone) 115% | viability ([13]; at 0.0781 µM, OCI-C5x cells, without rucaparib) 117% | viability ([13]; at 0.0781 µM, OCI-P5x cells, with rucaparib 20 µM, 100% = cells with rucaparib alone) 107% | viability ([13]; at 0.0781 µM, OCI-P5x cells, without rucaparib) 101% | viability ([13]; at 0.313 µM, OCI-C5x cells, with rucaparib 10 µM, 100% = cells with rucaparib alone) 106% | viability ([13]; at 0.313 µM, OCI-C5x cells, without rucaparib) 125% | viability ([13]; at 0.313 µM, OCI-P5x cells, with rucaparib 20 µM, 100% = cells with rucaparib alone) 102% | viability ([13]; at 1.25 µM, OCI-C5x cells, with rucaparib 10 µM, 100% = cells with rucaparib alone) 116% | viability ([13]; at 1.25 µM, OCI-C5x cells, without rucaparib) 117% | viability ([13]; at 5 µM, OCI-C5x cells, with rucaparib 10 µM, 100% = cells with rucaparib alone) 120% | viability ([13]; at 5 µM, OCI-C5x cells, without rucaparib) 120% | z-score [7] 0.56
2.12: SSMD [12]
6880: cell count [12]
1.67: fold change [6, 15]
